# Screening results from PubChem.
# G9a inh = qHTS Assay for Inhibitors of Histone Lysine Methyltransferase G9a; AID 504332, 2011; G9a H3K9 monomethylation, AlphaScreen, 2 h; 8.8% of 350,000 active; Potency, µM (doses to about 102 µM), inactives show at the highest dose activity, negative = inhibition, usual class: inhibitors; Histone-lysine N-methyltransferase EHMT2 (Homo sapiens), Q96KQ7; also: % is scaled to controls: 0 for no effect and ±100 for the full control effect; nearly all actives have a fitted effect of over 75% in size
# Target sequence (Q96KQ7 913-1193 limits assumed): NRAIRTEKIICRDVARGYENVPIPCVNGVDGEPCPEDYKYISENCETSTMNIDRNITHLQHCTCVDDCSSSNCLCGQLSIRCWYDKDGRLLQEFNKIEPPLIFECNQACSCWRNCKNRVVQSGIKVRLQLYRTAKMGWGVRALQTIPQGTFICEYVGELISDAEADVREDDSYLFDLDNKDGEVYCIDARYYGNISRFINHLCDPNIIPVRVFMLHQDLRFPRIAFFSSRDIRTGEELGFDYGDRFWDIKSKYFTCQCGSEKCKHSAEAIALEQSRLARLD
#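 G9a (20 nM) preincubated 15 min RT with compounds, then 500 nM biotinylated H3K9 peptide and 20 uM SAM added; 2 h RT reaction. Monomethyl-H3K9 product detected by AlphaScreen with anti-H3K9me1 antibody, streptavidin donor and anti-rabbit IgG acceptor beads.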
# L3MBTL1 block = qHTS Assay for the Inhibitors of L3MBTL1 | Lethal(3)malignant brain tumor-like protein 1 (Homo sapiens), Q9Y468 | Potency, µM (titrated, usually from 57.1 µM), inactives show top-dose activity, negative = inhibition, actives largely listed as inhibitors | AlphaScreen L3MBTL1–H3K9me1 peptide binding | 0.66% of 230,000 active; also: % is scaled to controls: 0 for no effect and ±100 for the full control effect; nearly all actives have a fitted effect of over 60% in size
#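 AlphaScreen proximity signal between nickel-chelate acceptor and streptavidin donor beads (final 10 ug/mL) reports binding of 50 nM L3MBTL1 to 75 nM biotin-H3 K9me1 peptide; complex incubated with compounds 30 min at room temperature; cefsulodin titration as control.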
# Sfp PPTase inh = qHTS Assay for Inhibitors of Bacillus subtilis Sfp phosphopantetheinyl transferase (PPTase) | Biochemical Sfp PPTase activity, qHTS | 3.5% of 310,000 active | Potency, µM, for the others: largest response in the series, negative = inhibition, actives largely listed as inhibitors | AID 1490, 2009 | 4'-phosphopantetheinyl transferase ffp (Bacillus subtilis), Q9F4F7;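 also: the enzyme is Sfp with the accession as filed and its product quenches rhodamine fluorescence; 0% = enzyme reaction without inhibitor and -100% = no enzyme wells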
#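 Compounds were incubated with enzyme (final 15 nM) for 15 min at room temperature before substrate addition started the reaction. Fluorescence at 525 nm excitation, 598 nm emission was recorded immediately and after 30 minutes.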
# JMJD2A Tudor inh = qHTS Assay for Inhibitors of JMJD2A-Tudor Domain; Lysine-specific demethylase 4A (Homo sapiens), O75164; AlphaScreen JMJD2A-Tudor / H3K4me3 peptide binding; Potency, µM (titrated, usually from 114 µM), for the others: at the top dose activity change, negative = inhibition, usual class: inhibitors; 4.4% of 390,000 active; AID 504339, 2011; also: % is scaled to controls: 0 for no effect and ±100 for the full control effect; nearly all actives have a fitted effect of over 50% in size
# HP1b binding inh = HTS for Inhibitors of HP1-beta Chromodomain Interactions with Methylated Histone Tails. Chromobox protein homolog 1 (Homo sapiens), P83916. AlphaScreen HP1-beta / biotin-H3K9me3 peptide binding. Potency, µM (series often up to 114 µM), for inactives: at the highest dose activity change, negative = inhibition, actives largely listed as inhibitors. 0.56% of 390,000 active. AID 540317, 2011; also: nearly all actives have a fitted effect of over 70% in size
# Target sequence (P83916 whole entry, looked up): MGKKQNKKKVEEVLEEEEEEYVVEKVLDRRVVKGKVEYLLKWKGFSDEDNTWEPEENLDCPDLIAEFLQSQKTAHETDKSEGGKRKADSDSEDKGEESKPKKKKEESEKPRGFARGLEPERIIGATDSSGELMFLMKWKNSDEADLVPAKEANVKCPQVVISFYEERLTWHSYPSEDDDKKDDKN
#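 Compound inhibition of the preformed complex between 50 nM HP1-beta and 50 nM biotinylated H3K9me3 peptide was read by AlphaScreen. Buffer was PBS pH 7.4 with 0.01% Tween-20. Incubations ran 30 min at room temperature, with 10 ug/mL donor/acceptor beads.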
# BAZ2B inh = qHTS Assay for Inhibitors of BAZ2B. Bromodomain adjacent to zinc finger domain protein 2B (Homo sapiens), Q9UIF8. 4.4% of 360,000 active. AlphaScreen BAZ2B-H3K14Ac peptide displacement. Potency, µM (doses to about 114 µM), without a hit: at the top dose activity change, negative = inhibition, most hits filed as inhibitors. AID 504333, 2011; also: % is scaled to controls: 0 for no effect and ±100 for the full control effect; nearly all actives have a fitted effect of over 60% in size
#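 Inhibition is scored as reduced AlphaScreen emission. The BAZ2B/b-H3(5-23)K14Ac complex (50 nM each) in PBS pH 7.4, 0.01% Tween-20 meets compound (up to 110 uM) for 30 min at RT before bead addition.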
# An asterisk follows results filed as active; ? = inconclusive; / = no result given; [ ] = remark or other dose. Only some compounds are listed: those with a hit (about 12% of all), similar ones and a draw of the others. Calls follow the shape of the dose curve; as a rule, active = well fitted curve in the direction sought with a large enough effect; inconclusive = small, poorly fitted or top-dose-only effect, or another doubt; inactive = no such curve, though single readings can be large; an effect the other way counts as inactive or inconclusive. Potency is read from the fitted curve at half-maximal effect.
SMILES,G9a inh,L3MBTL1 block,Sfp PPTase inh,JMJD2A Tudor inh,HP1b binding inh,BAZ2B inh
CCC1CCCCN1C(=O)NC(=O)c1ccccc1 (configuration not stated),35%,/,20%,-3%,38%,-18%
Cc1cc(C)c(S(=O)(=O)Nc2cc(SCC(=O)O)c(O)c3ccccc23)cc1C,2.2µM*,?,8.9µM*,22µM*,-95%,40µM*
CCOc1ccc(CNc2ccc(N3CCN(Cc4ccccc4)CC3)cc2)cc1,/,-30%,-9%,8.9µM*,?,8.9µM*
Cn1c(=O)c2c(nc(CN3CCc4ccccc4C3)n2Cc2ccccc2F)n(C)c1=O,18µM*,-2%,1%,-27%,42%,-19%
Cc1cnc(C(=O)OCC(=O)N=c2sccn2Cc2ccccc2Cl)cn1,4%,/,3%,-12%,39%,-19%
NS(=O)(=O)c1cccc(NC(=O)CCSc2ccc(Cl)cc2)c1,1.4µM*,7%,6%,9%,44%,-6%
Cc1ccc(CN(C(=O)COc2ccccc2[N+](=O)[O-])c2ccccn2)o1,-8%[59 µM],/,/,-22%,20%,-36%
NC(=O)CC[C@@H]1NC(=O)[C@H](Cc2ccc(O)cc2)NC(=O)c2cc([N+](=O)[O-])cc(F)c2OCC[C@@H](C(N)=O)NC1=O,?,3%,6%,-25%,6%,-11%
Cc1cc(C)c(C)c(S(=O)(=O)N[C@@H](C)C(=O)OCc2cc(=O)n3cc(Br)ccc3n2)c1C,?,13µM*,5%,-26%,17%,50µM*
COc1cc(/C=C2\C(=N)N3N=C(S(C)(=O)=O)SC3=NC2=O)ccc1OS(=O)(=O)c1ccc(C)cc1,10%[59 µM],/,-24%,56µM*,-5%,50µM*
Cc1ccc(-n2nc3c(c2NC(=O)c2c(-c4ccccc4Cl)noc2C)CSC3)cc1,45µM*,-11%,-26%,-24%,18%,0%
CCOC(=O)C(=O)N/N=C/c1ccco1,/,-7%,-11%,-3%,19%,-8%
COc1ccc(NC(=O)Nc2cccs2)cc1OC,45µM*,/,45µM*,?,-24%,?
N=C1/C(=C\c2ccc(OC(=O)c3ccc(F)cc3)cc2)C(=O)N=C2SC(N3CCOCC3)=NN12,-9%,/,-20%,2%,39%,45µM*
COc1cc(/C=C(\C#N)C(N)=O)cc(CSc2nc3ccccc3s2)c1O,5µM*,/,-8%,/,/,/
Cn1cnnc1SCC(=O)N1N=C(c2ccc(Cl)cc2)CC1c1ccco1 (configuration not stated),?,-28%,50µM*,-22%,18%,?
COC(=O)C1=C(C(=O)OC)SC2(S1)C(C(=O)OC)=C(C(=O)OC)SC1=C2c2cc(C)ccc2NC1(C)C,?,/,2.8µM*,56µM*,-81%,?
COc1ccc(C(=O)NNC(=O)C2=NN(c3ccccc3)C(=O)CC2)cc1,/,/,-8%,-11%,68%,7%
CCOc1cc(/C=C2\C(=O)ON=C2c2ccccc2)ccc1OC,13%[2.33 µM],/,28µM*,-14%,19%,-29%
COCC(C)N=C1NN=C(c2ccc(NC(C)=O)cc2)CS1 (configuration not stated),11µM*,8%,40µM*,-17%,20%,?
COc1ccccc1NC(=O)c1cc2cc3ccc(OC)c(Cl)c3nc2s1,28µM*,/,/,56µM*,5%[57 µM],79µM*
O=S(=O)(Nc1ccc2c(c1)OCO2)c1ccc(F)c(F)c1,-13%[59 µM],6%,/,-19%,29%,5%
COc1ccc(OC)c(NC(=O)c2cc3cc4ccc(C)cc4nc3s2)c1,0%[59 µM],/,/,-5%,36%,2%
O=[N+]([O-])c1cccc(/C=N/Nc2nc(NCc3ccccc3)nc(N3CCOCC3)n2)c1O,?,-16%,-19%,20µM*,-7%,-24%
COCCn1nnnc1SCC(=O)c1ccccc1,38%[2.33 µM],/,50µM*,0%,41%,4%
SMILES,G9a inh,L3MBTL1 block,Sfp PPTase inh,JMJD2A Tudor inh,HP1b binding inh,BAZ2B inh
Cc1ccc(NC(=O)N2CCC(CN3CCCCCC3)CC2)c(Cl)c1,?,/,/,-26%,19%,-15%
CC[C@H](NC(=O)[C@H](CCCN=C(N)N)NC(=O)[C@H](Cc1c[nH]c2ccccc12)NC(=O)[C@@H](N)CS)C(=O)N[C@@H](CCCN=C(N)N)C(=O)N[C@@H](Cc1ccc(O)cc1)C(N)=O,/,/,-8%,/,/,/
O=C(CSc1nnnn1-c1ccc(F)cc1)c1ccc(O)c(O)c1,?,/,2%,?,-14%,45µM*
CCOc1ccc(NC(=O)CN(C)C(=O)c2ccc3nc(CC)c(CC)nc3c2)cc1OCC,50µM*,-1%,/,-19%,17%,0%
O=C(O)C(SC(C(=O)O)c1ccccc1)c1ccccc1 (configuration not stated),/,/,/,56µM*,11%,/
Cc1ccc2c(=O)cc(C(=O)Nc3ccc(S(=O)(=O)Nc4ncccn4)cc3)oc2c1C,-22%[59 µM],/,/,-20%,28%,-26%
Cc1ccc(NS(=O)(=O)c2ccc3[nH]c4c(c3c2)CCCCCC4)cc1C,?,/,/,?,-17%,-27%
O=C(O)c1cc2[nH]c3c(c2cc1Cl)CCCC3,2%[0.501 µM],2%[2.29 µM],26%,-30%,10%,-8%
CCOC(=O)CSc1nc(-c2ccc(OC)cc2)ns1,5µM*,21%,22µM*,27%[57.1 µM],19%,51%
COc1cc2c(cc1OC)C1O[C@](CCCCN3C(=O)c4ccccc4C3=O)(C2)Oc2cc(C)n(Cc3ccccc3)c(=O)c21,/,/,-6%,/,/,?
COc1ccc(C)cc1S(=O)(=O)N1CCN(C(=O)c2ncoc2-c2ccccc2C)CC1,4%,/,5%,-14%,-7%,2%
Clc1ccc(-c2nnc(N3CCCC3)nn2)cc1,7.1µM*,-18%,5%,-30%,?,?
CCOc1cc2nc(-c3ccc(OC)c(OC)c3)nc(N3CCOCC3)c2cc1OC,-7%[2.33 µM],3%,14%,-26%,8%,56µM*
